In all, about 52,000 compounds went through this assay and about 4,300 (8.3%) were called active. What follows is part of a selection rich in actives, with near analogues and random picks from the rest. A number with no mark means an inactive call. Rule as the data show it: active = survival mostly below about 52% (no sharp cut-off); inactive = mostly above about 56%.

Data on 73 compounds can be found in PubChem BioAssay AID463173 (ICCB-Longwood Screening Facility, Harvard Medical School, 2010).

This experiment has as its system DeltatarO mutant. Description: growth inhibition of S. aureus wild type versus tarO mutant, primary screen, teichoic acid synthesis inhibitors, RN4220, OD600 (AID 463173). Conditions: OD600, 18 h, active compounds read low, screened at 18.75 µg/mL (by protocol).
As to `Cc1ccc(CCNC(=O)c2ccc(Cn3c(=O)c4cccn4c4cccnc43)cc2)cc1`, the survival was 52%.

Turning to `NC(=O)c1ccc2nc(N)sc2c1`, the survival is 102%.

Take `O=C(Nc1cc2c(cc1C(=O)c1ccc(Br)cc1)OCCO2)c1ccc(Cl)cc1`: the survival is 102%.

As for `Cc1cc(C)c2c(=O)c3c(oc2c1)C(=O)N(Cc1ccco1)C3c1ccccc1F` (stereo not drawn), the survival is 106%.

With `CCc1ccc(NC(=O)CC2C(=O)N(c3cccc(C)c3)C(=O)N2Cc2ccco2)cc1` (stereo not drawn), the survival was 118%.

For `COc1ccccc1CC(NC(C)=O)C(=O)N1CCN(C(=O)c2cccs2)CC1` (stereo not drawn), the survival is 97%.

Take `Cc1ccc(-c2c3c(=O)n(C)c(=O)n(C)c3c3n2-c2ccccc2NC3c2ccc(C)cc2O)cc1` (stereo not drawn): the survival is 2% (active).

Take `CCc1ccc2occ(CC(=O)Nc3ccc(C)c(C)c3)c2c1`: the survival is 102%.

Consider `Cc1ccccc1Cn1nnc2c(=O)[nH]c(C3CCCN(C(=O)c4ccc(C(C)(C)C)cc4)C3)nc21` (stereo not drawn), for which the survival is 7% (active).

`Cc1cn(C)c(CC(=O)Nc2cccc(Cl)c2C)c1C(=O)O`: the survival is 99%.

`Cc1ccc(S(=O)(=O)c2cn(CC(=O)Nc3ccc(C)c(Cl)c3)c3ccc(C)cc3c2=O)cc1`: the survival was 96%.

As for `COC(=O)C12CC3CC(CC(C(=O)OC)(C1)C3=O)C2=O`, the survival is 116%.

Turning to `CC1CCN(S(=O)(=O)c2ccc3c(ccn3CC(=O)NCc3ccccc3F)c2)CC1`, the survival is 54%.

With `CC(C)n1nc(CC(=O)O)c2ccccc2c1=O`, the survival was 79%.

Take `O=C1c2[nH]nc(-c3ccc(Br)cc3)c2C(c2cccc(O)c2)N1c1ccc(Cl)cc1` (stereo not drawn): the survival was -10% (active).

`CCOc1ccc(-c2cn(-c3ccc(OC)cc3)c(SCC(=O)Nc3ccccc3Cl)n2)cc1`: the survival is 99%.

With `COc1ccc(-c2cc3ccc(O)c(CN4CCCC(C)C4)c3oc2=O)cc1` (stereo not drawn), the survival was 79%.

In the case of `Cc1ccc(NC(=O)[C@H](Cc2ccccc2)N2Cc3ccccc3C2=O)cc1`, the survival was 81%.

For `Cc1ccc(-c2cn3c(n2)sc2cc(C(=O)NCc4cccs4)ccc23)cc1`, the survival is 78%.

For `CC1CCC(NC(=O)c2ccc(CSc3nc4ccncc4n3Cc3ccc(F)cc3)cc2)CC1` (stereo not drawn), the survival is 59%.

Regarding `CC1CCN(S(=O)(=O)c2ccc3c(c2)CCN3C(=O)Nc2ccccc2Br)CC1`, the survival is 76%.

Turning to `Cn1c(=O)c2c(-c3ccc(Br)cc3)n(Cc3ccc(F)cc3)cc2n(C)c1=O`, the survival was 49% (active).

With `COc1ccc(NC(=O)C2=C(C)Nc3ncnn3C2c2cccn2C)cc1` (stereo not drawn), the survival is 89%.

With `Cn1cc(C(=O)NCCc2ccccc2)c(=O)c2cc(S(=O)(=O)N3CCCCCC3)ccc21`, the survival was 68%.

As to `COC(=O)CNC(=O)c1cc2sccc2n1Cc1ccccc1`, the survival was 97%.

Take `CCc1ccc(S(=O)(=O)c2nnn3c2nc(N(C)Cc2ccccc2)c2cc(Cl)ccc23)cc1`: the survival was 82%.

As for `N#Cc1c(-c2cccs2)cc(-c2cccs2)nc1SCc1cccnc1`, the survival was 65%.

Regarding `CN1C(=O)c2ccccc2Sc2ccc(NC(=O)COc3ccc(F)cc3)cc21`, the survival was 87%.

Turning to `CSc1ncc(C(=O)NCc2ccccc2)c(-c2ccccc2)n1`, the survival was 37% (active).

Take `O=C(CSc1nc2c(c(=O)[nH]1)CN(Cc1ccc3c(c1)OCO3)CC2)Nc1cccc(Cl)c1`: the survival was 76%.

In the case of `CCN(CC)c1ccc(NC(=O)CN2C(=O)c3cccnc3Sc3ccccc32)c(C)c1`, the survival was -2% (active).

As for `CC(C)c1ccc(NS(=O)(=O)c2ccc3[nH]cc(C(=O)NCCc4ccccc4)c(=O)c3c2)cc1`, the survival was 73%.

`O=C(COc1ccccc1)Nc1nnc2n1CCS2`: the survival was 86%.

Take `Cc1ccc2[nH]c(=O)c3cc(C(=O)N(CCCOC(C)C)Cc4ccco4)sc3c2c1`: the survival is 56% (active).

For `Cc1cccc(CSc2nc3c(c(=O)[nH]2)CCC3)c1`, the survival is 69%.

For the compound `COc1ccc(C)c2sc(NC(=O)c3ccc(S(=O)(=O)N4CCCC4)cc3)nc12`, the survival was 101%.

In the case of `Cc1cccc(NC(=O)Cn2cc(C(=O)C3CCCCC3)c3ccccc32)c1C`, the survival was 63%.

Take `CCc1ccc(C(=O)COC(=O)C(NC(=O)C2CCC(C)CC2)C(C)C)cc1` (stereo not drawn): the survival is 72%.

With `Cc1cc2nn(-c3ccc(F)cc3)nc2cc1NC(=O)c1cccc2ccccc12`, the survival is 68%.

Turning to `CCc1ccccc1NC(=O)C1CCN(S(=O)(=O)c2cn(C)cn2)CC1`, the survival is 93%.

Consider `Cc1ccc(Nc2nc3nonc3nc2Nc2cccc(C(F)(F)F)c2)cc1Cl`, for which the survival is -1% (active).

Regarding `CC(C)c1ccc(NS(=O)(=O)c2ccc3[nH]cc(C(=O)N4CCCC4)c(=O)c3c2)cc1`, the survival is 76%.

Regarding `CCN(Cc1ccccc1)C(=O)c1cc2c(=O)[nH]c3ccc(C)cc3c2s1`, the survival is 49%.

Take `CCc1ccc(CNC(=O)c2cc3c(=O)n(CC)c4ccccc4c3s2)cc1`: the survival was 51%.

In the case of `COc1ccccc1C(=O)NCCn1cc(SCC(=O)Nc2ccccc2F)c2ccccc21`, the survival is 55%.

For `CCCCOC(=O)c1ccc(NC(=O)CSc2nc3c(c(=O)[nH]2)CCC3)cc1`, the survival was 55%.

For the compound `CCCn1ccc2c(OCC(=O)Nc3ccc(C(F)(F)F)cc3)cccc2c1=O`, the survival was 75%.

Regarding `CC(=O)Nc1ccc(S(=O)(=O)Nc2ccc(-c3cn4c(C)csc4n3)cc2)cc1`, the survival was 89%.

For `COc1ccccc1Nc1ncnc2c1nc1n2CCCCC1`, the survival is 128%.

Consider `Cc1cccc(-n2c(-c3ccco3)nc3c(cnn3-c3ccc(F)cc3)c2=O)c1`, for which the survival is 81%.

In the case of `Cc1c(Cl)cccc1-n1ncc(C(=O)Nc2ccc3c(c2)OCCO3)c1C1CCN(C(=O)OC(C)(C)C)CC1`, the survival was 102%.

In the case of `CC(=O)OC1CC(C)N(C(=O)c2ccccc2)c2ccc(C)cc21` (stereo not drawn), the survival was 67%.

As for `Cc1ccc(OCC(=O)Nc2nnc(S(=O)(=O)N3CCCCCC3)s2)cc1`, the survival was 64%.

In the case of `COc1ccc2oc(=O)c(C(=O)NCCc3c(C)[nH]c4ccc(C)cc34)cc2c1`, the survival was 40% (active).

On to `COc1ccc(-c2nn(C)c3sc(C(=O)N4CCN(c5cccc(C)c5C)CC4)cc23)cc1OC`, for which the survival is 75%.

On to `Cc1c(C(=O)NCc2ccc(Cl)cc2)oc2ccc3c(c12)C(=O)CC(C)(C)O3`, for which the survival is 53% (active).

Consider `Cc1cccc(CS(=O)(=O)c2ncc(Cl)c(C(=O)NCc3ccccc3)n2)c1`, for which the survival is -1% (active).

Regarding `COc1ccc(C(=O)N(Cc2cc(OC)c(OC)c(OC)c2)CC2CCCO2)cc1` (stereo not drawn), the survival is 48%.

For `Cc1ccc(C(C)C)c(OCC(=O)NCC2(N(C)C)CCCCC2)c1`, the survival was 95%.

On to `COc1cc(OC)c(NC(=O)c2ccc3c(Cl)c4c(nc3c2)CCCC4)cc1Cl`, for which the survival was 85%.

Take `Cc1ccc(Cl)cc1NC(=O)C1CCN(C(=O)c2cnn(-c3ccccc3)c2-n2cccc2)CC1`: the survival was 71%.

As for `O=C(c1ccccc1)N1CCN(Cc2ccccc2)CC1`, the survival is 72%.

Regarding `O=C(NCc1ccccc1)C(=O)Nc1ccc2nc3n(c(=O)c2c1)CCCCC3`, the survival was 88%.

`Cc1ccc(S(=O)(=O)c2nc(-c3ccco3)oc2SC(C)c2ccccc2)cc1` (stereo not drawn): the survival is 45% (active).

For the compound `CCc1nc(-c2cc(S(=O)(=O)N3CCN(c4ccccc4F)CC3)ccc2OC)no1`, the survival is 42% (active).

Consider `O=C(c1cnc(N2CCCCC2)c2ccccc12)N1CCN(c2ccccc2F)CC1`, for which the survival was 75%.

For the compound `Cc1ccc(NC(=O)[C@@H](c2ccccc2)N2Cc3ccccc3C2=O)cc1`, the survival is 71%.

On to `CCCN1C(=O)C(O)(CC(=O)c2ccc(C(C)C)cc2)c2ccccc21` (stereo not drawn), for which the survival was 142%.

Take `Cn1c(=O)n(C)c2cc(NS(=O)(=O)c3ccc(Cl)cc3)c(NCc3ccccc3)cc21`: the survival was 117%.

For `CC1(C)Oc2ccc(C(=O)N/N=C/c3cccs3)cc2NC1=O`, the survival was 58%.

On to `Cc1cc(-c2nc3ncccc3o2)ccc1NC(=O)c1ccccc1Br`, for which the survival was 27% (active).

Turning to `Cc1cc(=O)[nH]c(SC(C)C(=O)Nc2ccccc2)n1` (stereo not drawn), the survival was 90%.

In the case of `COCCc1nn2c(=O)cc(COC(=O)c3ccccc3C)nc2s1`, the survival is -5% (active).
